The supplement of paper PMC10646978
± gives the standard deviation.

Key:
Conditions in all cases: modulator concentration 10 µM
[1] = system: RAW-Dual (murine macrophage reporter line); assay: NF-kB reporter (SEAP) activity fold change vs agonist alone; higher = enhanced NF-kB activity
In short: (§1)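 RAW-Dual murine macrophage reporter cells were seeded at 50 000 per well in 384-well plates and pre-incubated 1 hour at 37 °C with compound pin-transferred to 10 μM final. After 1 hour, a PRR agonist was added and cells incubated overnight. Supernatant NF-κB (SEAP, QUANTI-Blue, 620 nm absorbance) and IRF (Lucia luciferase, QUANTI-Luc, luminescence) signals were divided by the mean agonist-only control on the same plate to give fold change. Two replicate plates were averaged, with errors by propagation.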

[2] = system: RAW-Dual (murine macrophage reporter line); assay: IRF reporter (Lucia luciferase) activity fold change vs agonist alone; higher = enhanced IRF activity
In short: as §1

[3] = system: RAW-Dual (murine macrophage reporter line); assay: viability score (confluency relative to resting cells, overnight) (fraction); higher = more viable, active = viable (0.7 or more)
In short: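 RAW-Dual macrophages in 384-well plates were treated overnight with compound at 10 μM final. IncuCyte imaging recorded confluency, and IncuCyte software built two confluency masks across every imaged well. The viability score expresses confluency relative to resting cells and was judged against a cutoff, which a compound met only if both masks exceeded 70% of resting cells.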

[4] = agonist: CpG ODN 1826 0.5 ug/mL

Compound | NF-kB reporter [1, 4] | NF-kB reporter ([1]; agonist: LPS 0.1 ug/mL) | NF-kB reporter ([1]; agonist: MPLA […]) | IRF reporter ([2]; agonist: 3'3'-cGAMP 10 ug/mL) | IRF reporter ([2]; agonist: LPS 0.1 ug/mL) | IRF reporter ([2]; agonist: MPLA […]) | viability score [3]
CCN(CCCc1ccccc1)CCCc1ccccc1.O=C(O)CC(O)(CC(=O)O)C(=O)O | 1.32 ± 0.057 | 1.4 ± 0.11 | 2.08 ± 0.29 | 0.265 ± 0.014 | 0.448 ± 0.079 | 0.468 ± 0.11 | 0.991 (active)
CCOc1ccc(N2CCN(CC(=O)O)C2=O)cc1 | 1.15 ± 0.32 | 1.06 ± 0.11 | 1.02 ± 0.1 | 0.917 ± 0.063 | 0.968 ± 0.12 | 1.15 ± 0.21 | 0.997 (active)
CN1CCN(C(=O)C(C)(c2ccccc2)c2ccccc2)CC1 | 0.804 ± 0.063 | 1.1 ± 0.062 | 0.946 ± 0.056 | 0.981 ± 0.039 | 1.22 ± 0.13 | 1.08 ± 0.17 | 1 (active)
O=S(=O)(Cc1cccc(Cl)c1)N1C2CCC1CC(Oc1cccnc1)C2 (stereo not drawn) | 1.07 ± 0.064 | 1.13 ± 0.1 | 1.08 ± 0.039 | 0.96 ± 0.064 | 1.12 ± 0.063 | 1.2 ± 0.12 | 1 (active)
Oc1ccc(Cl)cc1-c1nc2ccccc2s1 | 1.01 ± 0.084 | 0.944 ± 0.087 | 0.967 ± 0.091 | 1.09 ± 0.035 | 1.29 ± 0.16 | 1.58 ± 0.23 | 1.02 (active)
CNCCc1ccccn1.Cl.Cl | 1.19 ± 0.36 | 0.956 ± 0.18 | 0.964 ± 0.08 | 0.946 ± 0.05 | 1.01 ± 0.31 | 1 ± 0.13 | 0.997 (active)
CC1CCC2C(C)(CO)C(O)CCC2(C)C12CCC(CO)(CCO)O2 (stereo not drawn) | 0.983 ± 0.073 | 0.945 ± 0.049 | 1.02 ± 0.033 | 0.99 ± 0.11 | 0.949 ± 0.048 | 0.952 ± 0.076 | 1 (active)
O=C1c2cccc3c2[C@H](CCC3)CN1[C@@H]1CN2CCC1CC2 [Prestw-1783] | 0.953 ± 0.06 | 0.913 ± 0.13 | 0.788 ± 0.031 | 0.63 ± 0.024 | 0.824 ± 0.044 | 0.752 ± 0.08 | 0.995 (active)
O=C(Nc1ccc(NS(=O)(=O)c2ccccc2)cc1)c1ccco1 | 1.12 ± 0.14 | 0.922 ± 0.13 | 0.998 ± 0.035 | 0.879 ± 0.14 | 0.818 ± 0.035 | 0.823 ± 0.095 | 1 (active)
Cc1cc(OCC(=O)NCCn2nc(C3CC3)ccc2=O)cc(C)c1Cl | 0.861 ± 0.2 | 1 ± 0.055 | 1.01 ± 0.064 | 0.956 ± 0.039 | 0.823 ± 0.14 | 1.01 ± 0.26 | 0.778 (active)
CCOC(=O)c1sc(NN=Cc2cccc(Cl)c2)nc1C | 1.04 ± 0.12 | 1.06 ± 0.059 | 0.89 ± 0.053 | 0.849 ± 0.039 | 1.57 ± 0.23 | 1.18 ± 0.18 | 1.01 (active)
CCOC(=O)C1=C(C)NC(=S)NC1c1cccc(C)c1 (stereo not drawn) | 0.93 ± 0.097 | 1.09 ± 0.097 | 1.05 ± 0.037 | 0.712 ± 0.17 | 0.944 ± 0.045 | 0.835 ± 0.057 | 0.975 (active)
O=c1cc(O)nc(SCc2c(F)c(F)c(F)c(F)c2F)[nH]1 | 1.01 ± 0.08 | 0.913 ± 0.07 | 1.05 ± 0.049 | 0.646 ± 0.066 | 1.01 ± 0.1 | 1.03 ± 0.21 | 1 (active)
CC(NC(=O)COc1ccc(C=NNC(=O)c2ccccc2O)cc1)c1ccccc1 (stereo not drawn) | 1.05 ± 0.13 | 1.03 ± 0.065 | 1.02 ± 0.061 | 0.985 ± 0.028 | 1.63 ± 0.23 | 1.2 ± 0.1 | 1.01 (active)
